The results in this text go back to PubChem BioAssay (NCI).

This is part of a sample that, as a whole, favours compounds with a hit. Of some 83,000 tested, about 20% had one in any assay.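 Plates (96-well) were seeded with cells, treated with compound at one concentration, and incubated for 48 hours before percent growth was determined.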 A number with no mark means an inactive call. The source made the active and inactive calls. Rule for the calls: active = growth percent below 10; inactive = the rest.

Among the test systems are NCI-H23 lung; NCI-H226 lung; NCI-H322M lung; HOP-62 NSCLC; NCI-H460 lung; HOP-92 NSCLC; NCI-H522 lung; A549/ATCC NSCLC; 786-0 renal; COLO 205 colon.
Common to all, as to assay: NCI-60 one-dose screen, 48 h (100 = growth as untreated, 0 = no growth, -100 = all killed)
Settings in all cases: 10 µM unless noted

On to `Nc1n[nH]c2ccc([C@@H]3Nc4c(F)cc5[nH]ncc5c4[C@H]4C5CCC(C5)[C@@H]34)cc12` (some centres undefined), for which the growth with NCI-H23 lung is 37.8%; in the experiment on NCI-H226 lung, 18.4%; in the experiment with NCI-H322M lung, 33.8%; in the experiment with HOP-62 NSCLC, 37.8%; in the experiment on NCI-H460 lung it was 4.8% (active); with HOP-92 NSCLC, 30.5%. Also, the growth in the experiment on NCI-H522 lung was 6.67% (active); in the experiment on A549/ATCC NSCLC it was 17.1%; with 786-0 renal, 40.4%.

In the case of `Cc1ccc(-c2cnc3sc4ccc(Cl)cc4n23)cc1`, the growth with NCI-H23 lung was 89.7%; in the experiment with NCI-H226 lung, 74.6%; in the experiment on NCI-H322M lung, 93.4%; with HOP-62 NSCLC, 80.3%; in the experiment with NCI-H460 lung, 104%; in the experiment with HOP-92 NSCLC, 85.6%. Moreover, the growth with NCI-H522 lung is 78.1%; in the experiment on A549/ATCC NSCLC, 112%; in the experiment on 786-0 renal, 109%.

As to `COc1cc(CN2CCO[C@H](COc3cccc(F)c3)C2)ccc1Cl`, the growth is 48.8% in the experiment on NCI-H23 lung; 59.7% in the experiment on NCI-H226 lung; 73.3% with NCI-H322M lung; 33.4% with HOP-62 NSCLC; 24.8% with NCI-H460 lung; 48.6% in the experiment with HOP-92 NSCLC. In addition, the growth with NCI-H522 lung is 30.7%; in the experiment with A549/ATCC NSCLC, 29.3%; in the experiment with 786-0 renal, 52%; in the experiment with COLO 205 colon it was 12.5%.

Take `CC1=C(C(=O)Nc2ccc(F)cc2)C(c2ccccc2)C2=C(CC(C)(C)CC2=O)N1` (centres undefined): the growth was 72.2% with NCI-H23 lung; 84.9% in the experiment on NCI-H226 lung; 95.9% in the experiment with NCI-H322M lung; 96.1% in the experiment on HOP-62 NSCLC; 73% in the experiment with NCI-H460 lung; -3.3% (active) in the experiment with HOP-92 NSCLC. Also, the growth in the experiment on NCI-H522 lung is 53.4%; in the experiment with A549/ATCC NSCLC, 76.7%; in the experiment on 786-0 renal it was 84.6%.

On to `COc1ccc(C(=O)C(C#N)c2cc(OC)c(OC)c(OC)c2)cc1` (centres undefined), for which the growth in the experiment with NCI-H23 lung was 113%; with NCI-H226 lung it was 99.4%; with NCI-H322M lung, 105%; in the experiment on HOP-62 NSCLC, 109%; in the experiment with NCI-H460 lung it was 107%; in the experiment on HOP-92 NSCLC, 83.6%. In addition, the growth is 85.2% with NCI-H522 lung, 98.1% in the experiment with A549/ATCC NSCLC, 97.6% with 786-0 renal and 106% with COLO 205 colon.

With `COc1ccc(-c2cn(-c3cccc(C(=O)/C=C/c4ccc(O)c(OC)c4)c3)c(=O)[nH]2)cc1`, the growth with NCI-H23 lung was 62.5%; in the experiment with NCI-H226 lung, 93.6%; in the experiment on NCI-H322M lung it was 64.8%; in the experiment with HOP-62 NSCLC it was 113%; in the experiment on NCI-H460 lung, 31.7%; in the experiment with HOP-92 NSCLC, 22.6%. Also, the results for the growth in the experiment on NCI-H522 lung, with A549/ATCC NSCLC and in the experiment on 786-0 renal were -4.38% (active), 31.5% and 34.5%, respectively.

As for `COc1ccc([C@@H]2[C@@H](Oc3ccccc3)C(=O)N2c2cc(OC)c(OC)c(OC)c2)cc1F`, the growth in the experiment on NCI-H23 lung was 16.5%; in the experiment on NCI-H226 lung it was 41.5%; in the experiment with NCI-H322M lung, 33.4%; in the experiment on HOP-62 NSCLC it was 14%; in the experiment on NCI-H460 lung it was 7.22% (active); with HOP-92 NSCLC, 42%. In addition, the growth with NCI-H522 lung is -26.1% (active); in the experiment on A549/ATCC NSCLC it was 13.4%; in the experiment on 786-0 renal, 5.88% (active); with COLO 205 colon it was -41.2% (active).

As for `COc1cc(/C=C/C(=O)c2c(C)nc3ccccc3c2C)ccc1OCCCOc1cc2c(cc1OC)C(=O)N1CCC[C@H]1C=N2`, the growth is -19.5% (active) with NCI-H23 lung; -4.56% (active) in the experiment with NCI-H226 lung; -58.6% (active) in the experiment with NCI-H322M lung; -6.66% (active) with HOP-62 NSCLC; -61% (active) with NCI-H460 lung; -45.1% (active) in the experiment with HOP-92 NSCLC. For the same molecule, the figures for the growth in the experiment with NCI-H522 lung, with A549/ATCC NSCLC and in the experiment with 786-0 renal were -56.9% (active), 2.42% (active) and -47.9% (active), respectively.

As for `COC1CC(N)C2OC(c3ccccc3)OCC2O1` (centres undefined), the growth was 103% with NCI-H23 lung; 104% in the experiment with NCI-H226 lung; 107% with NCI-H322M lung; 114% in the experiment on HOP-62 NSCLC; 103% with NCI-H460 lung; 136% in the experiment on HOP-92 NSCLC. Besides, the figures for the growth in the experiment with NCI-H522 lung, in the experiment on A549/ATCC NSCLC and in the experiment with 786-0 renal were 98.7%, 97.9% and 103%, respectively.

In the case of `NC(=O)c1noc(C(=O)c2ccccc2)c1N`, the growth is 101% with NCI-H23 lung; 89.8% in the experiment on NCI-H226 lung; 104% in the experiment with NCI-H322M lung; 114% in the experiment with HOP-62 NSCLC; 102% in the experiment on NCI-H460 lung; 107% in the experiment with HOP-92 NSCLC. Further, the figures for the growth in the experiment on NCI-H522 lung, in the experiment with A549/ATCC NSCLC and in the experiment on 786-0 renal were 80.4%, 89.1% and 97.9%, respectively.

With `C=C(C)[C@@H]1CC[C@]2(C)[C@H](CC=C3[C@@H]4C[C@](C)(C(=O)N5CCN(C)CC5)CC[C@]4(C)CC[C@]32C)[C@@]1(C)CCC#N`, the growth with NCI-H23 lung was 72.5%; in the experiment with NCI-H226 lung it was 69.6%; in the experiment with NCI-H322M lung it was 85.1%; with HOP-62 NSCLC, 63.1%; in the experiment with NCI-H460 lung it was 28%; in the experiment with HOP-92 NSCLC, 32.7%. Moreover, the growth in the experiment with NCI-H522 lung is 79.8%; in the experiment on A549/ATCC NSCLC it was 55.3%; in the experiment on 786-0 renal it was 71.5%.

For the molecule `Fc1ccc2nc(-c3ccc(-c4noc(-c5ccc(Cl)cc5)n4)cc3)[nH]c2c1`, the growth in the experiment on NCI-H23 lung is 104%; in the experiment on NCI-H226 lung it was 97.1%; in the experiment with NCI-H322M lung it was 107%; with HOP-62 NSCLC, 103%; with NCI-H460 lung, 103%; with HOP-92 NSCLC, 105%. Moreover, the growth in the experiment with NCI-H522 lung is 87.1%; in the experiment on A549/ATCC NSCLC, 100%; in the experiment with 786-0 renal it was 86.5%.

As to `COc1ccc(C(=O)c2cc(C)c(OC)c(C)c2)cc1OC(=O)CCl`, the growth in the experiment with NCI-H23 lung was 29.1%; in the experiment with NCI-H226 lung, 52.8%; in the experiment on NCI-H322M lung it was 42.7%; in the experiment with HOP-62 NSCLC, 17.8%; in the experiment with NCI-H460 lung, 6.67% (active); in the experiment with HOP-92 NSCLC, 96.5%. The figures for the growth in the experiment with NCI-H522 lung, in the experiment with A549/ATCC NSCLC and in the experiment with 786-0 renal were -40.2% (active), 14.6% and 16.2%, respectively.

As to `C=CCn1c(SCC(=O)Nc2ccc(/C(C)=N\O)cc2)nnc1-c1cc(-c2ccccc2)nc2ccccc12`, the growth in the experiment with NCI-H23 lung was 38.9%; with NCI-H226 lung, 65.4%; in the experiment with NCI-H322M lung it was 69.2%; in the experiment on HOP-62 NSCLC, 67.9%; in the experiment with NCI-H460 lung, 52.1%; in the experiment with HOP-92 NSCLC, 99.5%. Also, the growth was 41.6% in the experiment with NCI-H522 lung, 43.9% with A549/ATCC NSCLC and 45.2% with 786-0 renal.
